The source of these data is PubChem BioAssay.

Test [1] is described as follows: small molecules captured by biotinylated probe aFSTL3 – biochemical, small-molecule microarray, fluorescence 635/667, stem cell growth factor project, primary screen (AID 1064).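 Further: measures binding of the biotinylated anti-FSTL3 antibody to printed compounds.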 As to conditions: higher = more signal.
The nature of test [2]: binders from COS7 lysate, DM2A8 probe, primary screen, torsin A project, cell lysate, small-molecule microarray, fluorescence 635/667 (AID 1065). To be noted: higher = more signal, COS7 lysate expressing mutant human TOR1A.
Test [3] is described as follows: small molecules captured by biotinylated probe aFGF2 – biochemical, small-molecule microarray, fluorescence 635/667, stem cell growth factor project, primary screen (AID 1067).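 Further: measures binding of biotinylated aFGF2 protein to printed compounds on slides; z-score merges feature fluorescence and signal-to-noise across triplicate slides.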 As to conditions: higher = more signal.
Test [4] in a line: small molecules captured by biotinylated probe aFGF10 – biochemical, small-molecule microarray, fluorescence 635/667, stem cell growth factor project, primary screen (AID 1071).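 Further: score merges 667 nm spot intensity and signal to noise from triplicate slides.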 To be noted: higher = more signal.
Test [5] has as its target Neurogenic locus notch homolog protein 2 (Homo sapiens) (UniProt Q04721). As to the kind of experiment: small molecules binding Notch2 protein – biochemical, small-molecule microarray, 635 nm fluorescence, stem cell growth factors, primary screen (AID 1073). To be noted: higher = more signal.
Test [6] has as its target Pro-neuregulin-1, membrane-bound isoform (Homo sapiens) (UniProt Q02297). Nature of the test: small molecules binding neuregulin-1 protein – biochemical, small-molecule microarray, fluorescence 635/667, psychiatric disease protein project, primary screen (AID 1075).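 Further: score combines 667 nm spot fluorescence with signal to noise.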 As to conditions: NRG1 binding, 635 nm fluorescence, higher = more signal.
Test [7] deals with Neuregulin-1 EGF-like domain. As to the kind of experiment: small molecules binding NRG1 EGF domain – biochemical, small-molecule microarray, 635 nm fluorescence, primary screen (AID 1081).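 Further: binding of the protein to compounds printed on small-molecule microarray slides.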 As to conditions: higher = more signal.
The nature of test [8]: FRG1 expression reporter modulators in myotubes – cell-based, C2C12 myotubes, firefly/Renilla luciferase, luminescence, FRG1 inhibition for FSHD, primary screen (AID 1084). As to conditions: FRG1 promoter luciferase, higher = more signal, called active from +8 up or from −8 down.
The nature of test [9]: small molecules captured by biotinylated probe aFST – biochemical, small-molecule microarray, fluorescence 635/667, stem cell growth factor project, primary screen (AID 1086).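 Further: score merges 667 nm fluorescence with signal-to-noise of each printed compound spot.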 To be noted: higher = more signal.
Test [10] in a line: binders of probe aHhip on microarray, primary screen, stem cell growth factor project, biochemical, small-molecule microarray, fluorescence 635/667 (AID 1087).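 Further: score merges spot fluorescence at 667nm with spot signal to noise ratio.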 To be noted: higher = more signal.
In test [11] the test system is PRMT1 (protein arginine N-methyltransferase 1). Nature of the test: small molecules binding arginine methyltransferase PRMT1 – biochemical, small-molecule microarray, 635 nm fluorescence, primary screen (AID 1088).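 Further: binding of Prmt1 protein to compounds spotted on small-molecule microarray slides.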 To be noted: higher = more signal.
Test [12] can be described thus: growth effects on S. cerevisiae YJM789 – YJM789 clinical isolate, OD600, 24 h, basal, primary screen (AID 1089).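 Further: growth of clinical yeast isolate S. cerevisiae YJM 789 seeded 1000 cells per well; test concentration not given here.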 To be noted: higher = more signal, called active from +8 up or from −8 down.
A short description of test [13]: S. pombe growth modifiers, basal conditions – strain 972, OD600, 24 h, no modulator, primary screen (AID 1090).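 Further: basal condition with compound alone and no growth modifier present; test concentration not given here.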 As to conditions: S. pombe 972 growth, higher = more signal, called active from +8 up or from −8 down.
Test [14] is described as follows: budding yeast growth modifiers under rapamycin – strain BY4716, OD600, 96 h, primary screen (AID 1091). Further: test concentration not given here. To be noted: S. cerevisiae BY4716 + rapamycin, higher = more signal, called active from +8 up or from −8 down.
The target of test [15] is Torsin-1A-interacting protein 2 (Homo sapiens) (UniProt Q8NFQ8). As to the kind of experiment: small molecules binding lysate-expressed LULL1 – cell lysate, human LULL1 lysate, 635/667 nm fluorescence, primary screen (AID 1092).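 Further: probe is lysate of COS7 cells overexpressing human LULL1; score merges per-feature 667 nm fluorescence with signal-to-noise.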 To be noted: small-molecule microarray, hLULL1 lysate binding, 635 nm fluorescence; higher = more signal.
Sequence of Torsin-1A-interacting protein 2 (Homo sapiens) (Q8NFQ8 whole entry, looked up): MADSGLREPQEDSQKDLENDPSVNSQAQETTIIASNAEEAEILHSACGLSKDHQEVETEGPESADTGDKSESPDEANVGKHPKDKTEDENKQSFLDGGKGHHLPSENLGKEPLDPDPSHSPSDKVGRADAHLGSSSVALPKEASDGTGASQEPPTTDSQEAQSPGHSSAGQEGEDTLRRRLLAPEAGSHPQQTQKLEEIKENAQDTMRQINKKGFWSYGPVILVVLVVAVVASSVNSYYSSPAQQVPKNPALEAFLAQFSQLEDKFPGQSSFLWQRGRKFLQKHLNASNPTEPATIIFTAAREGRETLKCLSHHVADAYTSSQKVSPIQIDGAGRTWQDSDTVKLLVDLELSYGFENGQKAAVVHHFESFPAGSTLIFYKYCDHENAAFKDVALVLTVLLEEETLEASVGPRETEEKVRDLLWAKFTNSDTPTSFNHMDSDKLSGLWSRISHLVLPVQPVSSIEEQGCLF
Test [16] is described as follows: optical density change of DRC41 E. coli – strain DRC41, OD650, 24 h, E. coli filamentation project, primary screen (AID 1093).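 Further: MC1000 strain lacking acrAB efflux and sulA so SOS filamentation is blocked; test concentration not given here.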 As to conditions: E. coli DRC41 growth, higher = more signal, called active from +8 up or from −8 down.
The nature of test [17]: probe aLefty2 binding to arrayed compounds – biochemical, biotinylated probe, 635/667 nm fluorescence, primary screen (AID 1094).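 Further: score merges spot fluorescence near 667 nm with spot signal-to-noise ratio.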 As to conditions: small-molecule microarray, higher = more signal.
Test [18] relates to Noggin (protein binding on small-molecule microarray). As to the kind of experiment: small molecules binding Noggin protein – biochemical, 635/667 nm fluorescence, primary screen (AID 1095).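 Further: score merges 667 nm feature fluorescence with signal to noise over triplicate slides.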 As to conditions: 635 nm fluorescence, higher = more signal.
In test [19] the target is Neurogenic locus notch homolog protein 3 (Homo sapiens) (UniProt Q9UM47). Nature of the test: small molecules binding NOTCH3 protein – biochemical, 635/667 nm fluorescence, primary screen (AID 1096). To be noted: small-molecule microarray, 635 nm fluorescence, higher = more signal.
Sequence of Neurogenic locus notch homolog protein 3 (Homo sapiens) (Q9UM47 whole entry, looked up): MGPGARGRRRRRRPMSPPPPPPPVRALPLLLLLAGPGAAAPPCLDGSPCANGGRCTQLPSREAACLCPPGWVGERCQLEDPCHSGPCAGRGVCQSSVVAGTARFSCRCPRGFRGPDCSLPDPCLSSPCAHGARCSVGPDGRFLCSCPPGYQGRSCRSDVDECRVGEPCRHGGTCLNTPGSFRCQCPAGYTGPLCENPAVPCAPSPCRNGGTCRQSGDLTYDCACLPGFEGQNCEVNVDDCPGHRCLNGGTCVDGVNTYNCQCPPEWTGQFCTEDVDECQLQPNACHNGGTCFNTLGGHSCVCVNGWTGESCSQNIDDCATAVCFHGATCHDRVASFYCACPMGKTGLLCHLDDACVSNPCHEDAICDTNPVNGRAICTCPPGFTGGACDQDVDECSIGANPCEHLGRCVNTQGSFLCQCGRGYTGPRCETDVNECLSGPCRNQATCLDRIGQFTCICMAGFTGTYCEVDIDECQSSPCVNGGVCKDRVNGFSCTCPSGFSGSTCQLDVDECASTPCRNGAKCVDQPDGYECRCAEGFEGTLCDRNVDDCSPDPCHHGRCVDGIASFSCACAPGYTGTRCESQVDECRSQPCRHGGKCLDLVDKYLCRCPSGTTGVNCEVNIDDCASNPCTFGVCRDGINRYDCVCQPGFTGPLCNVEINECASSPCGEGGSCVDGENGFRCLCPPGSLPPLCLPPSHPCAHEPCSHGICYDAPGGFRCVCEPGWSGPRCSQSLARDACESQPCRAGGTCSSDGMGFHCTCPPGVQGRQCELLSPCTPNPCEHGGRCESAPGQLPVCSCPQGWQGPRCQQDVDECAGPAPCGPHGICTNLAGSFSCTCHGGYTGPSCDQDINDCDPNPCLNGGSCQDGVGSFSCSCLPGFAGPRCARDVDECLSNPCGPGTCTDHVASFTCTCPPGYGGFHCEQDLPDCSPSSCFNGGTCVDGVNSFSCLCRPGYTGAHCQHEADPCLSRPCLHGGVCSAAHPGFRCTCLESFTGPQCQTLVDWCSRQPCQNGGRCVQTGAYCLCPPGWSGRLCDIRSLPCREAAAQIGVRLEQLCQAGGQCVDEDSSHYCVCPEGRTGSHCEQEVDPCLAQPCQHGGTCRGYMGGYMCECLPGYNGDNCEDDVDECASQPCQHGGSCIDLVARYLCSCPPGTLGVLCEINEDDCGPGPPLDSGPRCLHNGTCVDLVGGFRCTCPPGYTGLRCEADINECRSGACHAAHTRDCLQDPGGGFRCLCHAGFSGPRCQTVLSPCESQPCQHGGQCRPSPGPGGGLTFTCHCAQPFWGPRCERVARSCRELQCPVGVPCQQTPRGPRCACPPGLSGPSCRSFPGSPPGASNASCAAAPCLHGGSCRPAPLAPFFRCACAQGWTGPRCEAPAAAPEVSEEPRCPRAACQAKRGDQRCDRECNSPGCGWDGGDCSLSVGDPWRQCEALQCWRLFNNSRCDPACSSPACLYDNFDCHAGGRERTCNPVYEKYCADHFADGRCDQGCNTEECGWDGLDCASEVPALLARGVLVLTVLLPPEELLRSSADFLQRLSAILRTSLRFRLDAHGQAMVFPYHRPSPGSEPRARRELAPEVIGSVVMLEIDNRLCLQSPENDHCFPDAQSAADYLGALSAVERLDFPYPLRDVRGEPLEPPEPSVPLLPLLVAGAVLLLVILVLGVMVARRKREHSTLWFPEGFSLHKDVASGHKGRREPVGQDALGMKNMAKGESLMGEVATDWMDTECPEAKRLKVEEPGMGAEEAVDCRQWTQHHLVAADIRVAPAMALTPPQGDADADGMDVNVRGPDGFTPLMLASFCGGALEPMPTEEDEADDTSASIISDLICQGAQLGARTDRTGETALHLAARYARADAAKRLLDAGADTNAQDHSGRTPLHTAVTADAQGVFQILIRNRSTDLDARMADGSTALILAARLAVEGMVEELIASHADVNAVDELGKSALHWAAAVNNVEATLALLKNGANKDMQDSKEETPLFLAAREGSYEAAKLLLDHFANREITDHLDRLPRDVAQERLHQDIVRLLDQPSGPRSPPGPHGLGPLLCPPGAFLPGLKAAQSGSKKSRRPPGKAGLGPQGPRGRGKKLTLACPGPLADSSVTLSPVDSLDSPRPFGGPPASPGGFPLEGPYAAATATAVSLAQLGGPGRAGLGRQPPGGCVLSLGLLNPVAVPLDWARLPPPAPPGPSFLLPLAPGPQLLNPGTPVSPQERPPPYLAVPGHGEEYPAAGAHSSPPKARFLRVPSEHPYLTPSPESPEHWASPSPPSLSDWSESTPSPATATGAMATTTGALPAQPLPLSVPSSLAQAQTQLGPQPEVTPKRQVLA
A short description of test [20]: probe aEGFR binding to arrayed compounds – biochemical, biotinylated probe, 635/667 nm fluorescence, primary screen (AID 1097).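 Further: probe is a biotinylated anti-EGFR antibody binding compounds printed on slides; score combines fluorescence near 667 nm and signal to noise of each spot.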 To be noted: small-molecule microarray, higher = more signal.

SMILES strings stand for the structures. Active and inactive are the calls of the source.

Sequence of Pro-neuregulin-1, membrane-bound isoform (Homo sapiens) (Q02297 whole entry, looked up, the tested form may be a part, canonical isoform): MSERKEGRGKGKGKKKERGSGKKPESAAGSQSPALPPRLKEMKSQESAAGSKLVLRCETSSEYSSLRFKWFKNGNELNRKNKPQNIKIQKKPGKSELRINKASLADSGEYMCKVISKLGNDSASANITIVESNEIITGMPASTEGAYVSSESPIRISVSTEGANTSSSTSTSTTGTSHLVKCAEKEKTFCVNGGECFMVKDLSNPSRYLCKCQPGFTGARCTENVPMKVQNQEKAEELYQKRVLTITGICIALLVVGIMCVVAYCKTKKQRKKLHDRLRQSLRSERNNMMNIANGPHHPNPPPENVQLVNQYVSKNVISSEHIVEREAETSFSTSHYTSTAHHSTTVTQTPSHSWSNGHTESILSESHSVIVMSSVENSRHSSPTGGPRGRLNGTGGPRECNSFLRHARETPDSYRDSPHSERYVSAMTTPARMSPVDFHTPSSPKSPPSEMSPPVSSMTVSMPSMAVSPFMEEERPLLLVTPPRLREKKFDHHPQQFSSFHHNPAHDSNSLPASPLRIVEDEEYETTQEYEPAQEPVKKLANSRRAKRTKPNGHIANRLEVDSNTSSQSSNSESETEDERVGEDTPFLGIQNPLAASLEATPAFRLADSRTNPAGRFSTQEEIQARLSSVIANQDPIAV

Regarding `CC(=O)NCCCC[C@@H]1NC(=O)[C@@H]2C[C@H](C(=O)NCCCCCCN)[C@H](c3cccc(OCCO)c3)N2C1=O`, the composite z-score is 0.501 in test [1]; 0.43 in [2]; -0.0336 in test [3]; 0.281 in [4]; -0.149 in test [5]; 1.63 in test [6]. Also, the composite z-score is 1.08 in test [7]; -0.0064 in test [9]; -0.0296 in test [10]; 0.858 in test [11]; 2.3 in test [15]; -0.0554 in test [17]. The composite z-score is 0.271 in test [18], -0.239 in [19] and -0.175 in [20]. Besides, the z-score was 2.15 (inactive) in test [8]; 0.119 (inactive) in [12]; -0.646 (inactive) in [13]; -0.831 (inactive) in [14]; -0.314 (inactive) in test [16].

Consider `O=C(N1CCOCC1)[C@@]1(CCS(=O)(=O)c2ccccc2)N=C(c2ccc(OCCCO)cc2)O[C@H]1c1ccccc1`, for which the composite z-score in test [1] is 0.448; in test [2] it was 1.06; in [3] it was 0.0671; in [4], 0.515; in test [5], 1.45; in test [6], 2.31. Also, the composite z-score is 1.37 in test [7]; 1.37 in test [9]; -0.191 in test [10]; 1.44 in [11]; 3.56 in test [15]; 0.352 in test [17]. The values for the composite z-score in test [18], in [19] and in [20] were 0.136, 1.15 and 0.156, respectively. Further, the z-score in test [8] is 0.419 (inactive); in [12] it was 0.487 (inactive); in test [13], 0.395 (inactive); in test [14], -0.0156 (inactive); in test [16], 0.746 (inactive).

Turning to `CN(C)C(=O)[C@@]1(Cc2ccccc2)COC(c2ccc(OCCCO)cc2)=N1`, the composite z-score is 0.862 in [1]; -0.111 in [2]; 0.0412 in [3]; -0.055 in [4]; -0.266 in test [5]; 1.81 in [6]. Further, the composite z-score in test [7] was 0.61; in test [9], -0.341; in [10] it was 0.217; in [11], 0.243; in test [15], 2.87; in test [17], 0.137. Besides, the composite z-score in [18] was -0.955; in test [19] it was -0.451; in test [20], 0.0005. For the same molecule, the z-score is -0.698 (inactive) in test [8]; -0.0054 (inactive) in [12]; -4.61 (inactive) in test [13]; -1.59 (inactive) in test [14]; 1.31 (inactive) in [16].

Regarding `C=CCC(OC(C)=O)[C@@H]1[C@@H](N(Cc2cccc3ccccc23)C(=O)c2ccc(-c3ccccc3)cc2)c2cc(OCCCO)ccc2N1C(=O)c1ccc(-c2ccccc2)cc1` (stereo not given in full), the composite z-score in [1] is -0.0061; in test [2] it was 0.356; in test [3], -0.06; in test [4] it was 0.0099; in test [5], 0.369; in [6], 0.0975. Moreover, the composite z-score is -0.453 in test [7]; 0.392 in [9]; 0.0274 in [10]; -0.0425 in [11]; 0.549 in test [15]; -0.0179 in test [17]. The composite z-score is -0.63 in test [18], -0.234 in test [19] and -0.106 in test [20]. For the same molecule, the z-score is -0.774 (inactive) in test [8]; -1.05 (inactive) in [12]; -0.0057 (inactive) in [13]; -0.415 (inactive) in [14]; -1.02 (inactive) in test [16].

In the case of `NC(=O)[C@H]1[C@@H]2C(=O)O[C@@H](c3ccccc3)[C@@H](c3ccccc3)N2[C@@H](c2ccc(O)cc2)[C@]12C(=O)Nc1ccccc12`, the composite z-score in test [1] was 0.339; in test [2] it was -1.11; in test [3], -0.128; in [4] it was -0.171; in test [5], -1.37; in test [6], 1.81. The composite z-score in [7] is 0.653; in test [9], -0.442; in test [10], -0.137; in test [11] it was -0.472; in test [15] it was 2.99; in [17], -0.139. Further, the results for the composite z-score in test [18], in test [19] and in [20] were -1.18, -1.03 and -0.356, respectively. The z-score in test [8] was -0.977 (inactive); in test [12], 0.446 (inactive); in test [13] it was -0.732 (inactive); in test [14] it was 0.659 (inactive); in [16], 0.13 (inactive).
